85 molecules from PubChem BioAssay AID1962 (The Scripps Research Institute Molecular Screening Center, 2009) can be followed below.

Screen size: about 300,000 compounds; about 2,500 (0.83%) were called active. This excerpt belongs to a sample that is enriched for actives. A number with no mark means an inactive call.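 How the source made its calls: active means inhibition above the mean of all tested compounds plus 3 SD, set per screening campaign (cut at about 24% in these data); inactive means the rest.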

The experiment relates to tRNA 2'-phosphotransferase TPT1 (Candida albicans SC5314). Description: tRNA 2'-phosphotransferase blockers, C. albicans – biochemical, fluorescence polarization, primary screen (AID 1962).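 Further: plate controls were DMSO alone for no effect and ferristatin control at 100 nM for full effect.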 The note with it: recombinant caTPT1, FP RNA substrate dephosphorylation; at 5 µM; hits give high values. Background: Fluorescence polarisation rises when a labelled molecule tumbles more slowly, as on binding a larger partner.
The inhibition is the drop in the measured response relative to a control, in per cent. Regarding `COCCNC(=O)/C(C#N)=C/c1nc(N(C)C)n(-c2ccc(F)cc2)c1Cl`, the inhibition is 1.88%. For `CCOc1ccc2nc(/N=C/c3nc(-c4ccccc4)oc3O)sc2c1` the value was 46.7% (active). For the molecule `CSc1ncccc1C(=O)Nc1nc2ccc(F)cc2s1`, the inhibition was -0.86%. To `CCC1CCCCN1C(=S)Nc1ccc(C(C)=O)cc1` (stereo not given) belongs -0.24%; to `Cn1c2ccccc2c2cc(/C=C(\NC(=O)c3ccccc3)C(=O)NCC(=O)O)ccc21`, 86.7% (active). For `COc1ccc(C(=O)N/N=c2\oc3ccccc3cc2C(N)=O)cc1`, the inhibition was 4.71%. As to `CC(NC(=O)CC1SC(N)=NC1=O)c1ccccc1` (stereo not given), the inhibition was 2.18%. For `Cc1ccc(C)c(C(=O)N2CCC(n3nccc3NC(=O)C3CC3)CC2)c1` the value was 1.61%; for `Cc1ccc(S(=O)(=O)N(C)c2nc3ccccc3n3c(C(C)C)nnc23)cc1`, 49.9% (active); for `Fc1ccc(/C=N/Nc2nc(-c3cccnc3)nc3ccccc23)cc1`, 0.23%. As for `NNC(=O)c1oc2nc(-c3ccccc3)cc(-c3ccco3)c2c1N`, the inhibition was 79.6% (active). As to `CN1/C(=C\C(=O)c2oc3ccccc3c2N)C(C)(C)c2ccccc21`, the inhibition is 2.22%.

In the case of `COc1ccc(OC)c2[nH]c(=O)c(CCNC(=O)C(C)(C)C)cc12`, the inhibition is 1.81%.

`Cc1ccc2cc(/C=N/Nc3ccc(C(=O)O)cc3)c(Cl)nc2c1`: the inhibition is 24.6% (active). On to `CN1CCCN(C(=O)C2CCCCC2)CC1`, for which the inhibition was 1.49%. In the case of `Cc1ccccc1OCCOc1ccc([N+](=O)[O-])cc1/C=N/n1cnnc1`, the inhibition is 2.12%. Regarding `Cc1ccc(Cc2nnc(SCC(=O)Nc3ccccc3C)[nH]c2=O)cc1`, the inhibition is 1.69%. To `CCOCCn1[nH]c2ccccc2c1=O` belongs -0.9%; to `COCCCn1c(SCc2cccc(OC)c2)nc2cc(OC)c(OC)cc2c1=N`, -1.89%; to `O=C(O)c1ccc(N/N=C/c2ccc3ncccc3c2)cc1`, -4.36%. For `COc1ccccc1C1SCCN1C(=O)c1ccc([N+](=O)[O-])cc1` (stereo not given) the value was 1.69%. For `CCC(c1nnnn1Cc1ccccc1)N(Cc1cc2cc(OC)ccc2[nH]c1=O)CC1CCCO1` (stereo not given), the inhibition was -1.86%. To `Nn1c(SCC(=O)Nc2nccs2)nncc1=O` belongs 0.93%; to `COc1cccc(-n2c(N)cc(=O)nc2SCC(=O)Nc2cc(C)on2)c1`, -0.29%; to `Cc1ccc(N2NC(=O)/C(=C/C=C/c3ccco3)C2=O)cc1C`, 4.93%.

For `O=C(O)CCCN1C(=O)C2C3c4ccccc4C(c4ccccc43)[C@@H]2C1=O` (stereo not given in full), the inhibition is 2.01%.

Take `Cc1cccn2c(=O)c(/C=C(\C#N)C(N)=O)c(N3CCCCCC3)nc12`: the inhibition was -0.44%.

With `COc1ccc(-n2c(C)cc(C(=O)CN3C(=O)NC4(CCc5ccccc54)C3=O)c2C)cc1` (stereo not given), the inhibition was -8.74%. For `COc1ccc(C(=O)Nc2sc(C)c(C)c2CN2CCOCC2)cc1` the value was 2.12%; for `O=C(CN1C(=O)c2ccccc2C1=O)NCc1ccc(C(=O)O)cc1`, 36.6% (active); for `Cc1ccc(CNC(=O)c2cc(-c3ccccc3C)n(CC3CC(c4cccc([N+](=O)[O-])c4)=NO3)n2)cc1` (stereo not given), -1.39%. To `O=C1c2ccccc2NC(c2ccc(-c3cccc(Cl)c3)o2)N1O` (stereo not given) belongs 2.03%. For `NS(=O)(=O)c1cccc(NC(=O)CN2CCCc3ccccc32)c1` the value was 14.5%. On to `O=C(N/N=C/c1cccnc1)c1cc2ccccc2cc1O`, for which the inhibition is -1.97%. For `Cc1cc(/C=C2/SC(=O)N(CC(=O)N3CCCC3)C2=O)ccc1N1CCOCC1` the value was 38.1% (active).

For `COC(=O)c1c(C)oc(C)c1S(=O)(=O)Nc1ccc(C(C)C)cc1`, the inhibition was -2.31%. Take `COc1ccc(-c2cc3nc(C)c(CCC(=O)NC(C)CCc4ccco4)c(C)n3n2)c(OC)c1` (stereo not given): the inhibition was 0.65%. On to `Cc1ccc2c(c1)C(c1ccccc1)N(C(=O)c1ccc(S(=O)(=O)N3CCOCC3)cc1)CC(=O)N2` (stereo not given), for which the inhibition is 1.61%. To `CCOC(=O)c1cc2c(=O)[nH]c(C(Cl)(Cl)Cl)nc2o1` belongs 1.15%; to `O=C(CCc1ccccc1)Nc1ccnn1C1CCN(Cc2ccc(OCCO)cc2)CC1`, -3.8%; to `CCOC(=O)N1CCN(C(=O)CSc2nc(=O)n3cccc(C)c3n2)CC1`, -1.52%.

`CSCCC(NC(=O)c1ccc(Cl)cc1Cl)C(=O)NNC(=O)c1csc(N2CCOCC2)n1` (stereo not given): the inhibition is 1.09%.

Take `CC(=O)N1N=C(c2ccncc2)OC1(Cc1ccccc1)Cc1ccccc1`: the inhibition is -0.93%. As for `CCC(C)Sc1nc(C)nc2c1c(=O)n(C)c(=O)n2C` (stereo not given), the inhibition is -1.63%. For `CC1=NN(c2ccccc2)C(=O)C1C(=O)c1ccc([N+](=O)[O-])cc1` (stereo not given), the inhibition is 0.3%. For `CN1C/C(=C/c2cccs2)C(=O)/C(=C\c2cccs2)C1` the value was -2.84%. For `CCC(c1nnnn1Cc1ccco1)N(Cc1cc2cc(OC)ccc2[nH]c1=O)C1CCCCC1` (stereo not given) the value was 38.4% (active); for `COc1ccc(-c2nn(-c3ccccc3)cc2/C=C2/SC(=S)N(CCCC(=O)O)C2=O)c(C)c1`, 1.54%.

Take `Cc1ccc(C(=O)N2CCN(C(=O)N3CCOCC3)CC2)cc1`: the inhibition was -1.08%. For the molecule `CN(C)c1ccnc2sc(C(=O)c3ccccc3)c(N)c12`, the inhibition is 2.61%.

In the case of `O=C(Cc1nc2ccccc2[nH]c1=O)c1ccc(Cl)cc1`, the inhibition was 52.4% (active). In the case of `CC(=O)c1ccc(N2C(=NC(=O)C(C)C)SC3CS(=O)(=O)CC32)cc1` (stereo not given), the inhibition is -0.98%. As to `Cc1nc2sc(C(=O)c3ccccc3)c(N)c2c2c1CCCC2`, the inhibition is -0.9%. To `Cc1ccc(-c2nn(-c3ccccc3)cc2/C=C2\SC(=S)N(CCCCCC(=O)O)C2=O)o1` belongs 49.2% (active); to `O=C(N/N=C/c1c[nH]c2ccccc12)c1ccccc1O`, -1.65%; to `CC1CCC(CN2CCN=C2N(C)C)CC1` (stereo not given), -1.25%. Consider `Cc1ccc(CSCC2Nc3ccc(C(=O)N4CCN(c5ccc(F)cc5)CC4)cc3NC2=O)cc1` (stereo not given), for which the inhibition is 133% (active). For `COc1cccc(OC)c1C(=O)Nc1ccc2c(c1)n(C)c(=O)n2C`, the inhibition is -1.47%. To `Cc1ccc(NC(=O)Nc2nnc(-c3ccncc3)s2)cc1` belongs -0.82%; to `Cc1cccc(N2CCN(C(=O)COCc3cc(-c4ccc5c(c4)OCO5)on3)CC2)c1C`, -0.74%; to `CCCOc1ccc(Cc2c(O)nc(SC)[nH]c2=O)cc1C`, 1.03%. Regarding `COc1ccc(/C=C(\C#N)c2c[nH]c3ccccc23)cc1`, the inhibition is 0.42%. As to `O=C1NC(=O)C2C1C(c1ccc([N+](=O)[O-])cc1)=NN2Cc1ccccc1` (stereo not given), the inhibition is 32.4% (active). For `Cc1ccc(-n2c(SCC(=O)NCCC3=CCCCC3)nc3n[nH]c(C)c3c2=N)cc1Cl` the value was 0.45%; for `CCN1CCN(C(=O)N[C@@H](C(=O)N[C@@H]2C(=O)N3C(C(=O)O)=C(CSc4nnnn4C)CS[C@H]23)c2ccc(O)cc2)C(=O)C1=O`, -2.09%; for `COC1=C/C(=C/c2c(N)n3nc(CC(=O)N4CCOCC4)sc3nc2=O)C=CC1=O`, 9.73%. For `CCN1/C(=C/c2ccc3ccc(C)cc3[n+]2CC)Sc2ccccc21` the value was 49.5% (active).

For `O=c1[nH]nc(SCCS(=O)(=O)c2ccc(F)cc2)n1-c1ccccc1C(F)(F)F`, the inhibition was -4.89%. To `COc1ccc(/C=C(/NC(=O)c2ccc(C)cc2)c2nc3ccccc3[nH]2)cc1OC` belongs -0.67%; to `CS(=O)(=O)C1=NN2C(=N)/C(=C\c3ccc(OCCOc4ccccc4)cc3)C(=O)N=C2S1`, 2.39%; to `CCOC(=O)C1=C(C)Nc2sc(C(=O)c3ccc(Br)cc3)c(N)c2C1c1ccc(C(=O)OC)cc1` (stereo not given), 54.7% (active). Take `CCOC(=O)c1sc(=NC(=O)c2ccc(Br)cc2)n(C)c1C`: the inhibition is -2.11%. For `Cc1cc(/C=N/Nc2ccc([N+](=O)[O-])cn2)c(C)n1-c1cccc(C(=O)O)c1` the value was 43% (active). Regarding `Nc1nonc1-n1nnc(C(=O)N/N=C/c2ccccc2O)c1CN1CCCC1`, the inhibition is -0.45%. To `O=C(NCCCN1CCOCC1)c1cnn2c(-c3ccccc3)cc(-c3ccccc3)nc12` belongs -0.23%; to `Cc1c(Cl)c([N+](=O)[O-])nn1Cc1ccc(C(=O)N/N=C\c2cc(Cl)ccc2O)o1`, 1.45%. To `Cc1ccc(C(=O)NCC(=O)OCC(=O)Nc2cccc(S(=O)(=O)N3CCCC3)c2)cc1C` belongs -0.56%. `COc1ccc(/C=C2\SC(=O)N(CCC(=O)NC3CCS(=O)(=O)C3)C2=O)cc1` (stereo not given): the inhibition was -0.19%. For `CC(=O)c1cc(NC(=O)c2ccccc2)c(=O)oc1/C=C/N(C)C` the value was 110% (active); for `Cc1nc2ccccc2cc1C(=O)N/N=C/c1ccc([N+](=O)[O-])cc1`, 1.45%.

For the molecule `CN(C)Cc1c(C(=O)N/N=C/c2ccccc2OCc2ccc(F)cc2)nnn1-c1nonc1N`, the inhibition is 2.3%. To `C=CCC1=C/C(=C\c2c(N)n3nc(CC(=O)N4CCOCC4)sc3nc2=O)C=C(OC)C1=O` belongs 37% (active). For `O=C(O)c1ccc2c(c1)C(=O)N(c1ccc(/C=C/C(=O)c3ccccc3)cc1)C2=O` the value was 17.6%; for `CCOc1cc(NC(=O)c2ccccc2C(=O)O)c(OCC)cc1NC(=O)c1ccccc1F`, 2.36%. As for `CN1C(=O)/C(=C/c2ccco2)SC1=Nc1cccc(C(=O)O)c1`, the inhibition was -0.91%.
